# Screening data deposited in PubChem BioAssay by National Center for Advancing Translational Sciences (NCATS).
# An excerpt weighted towards active compounds, which were near 3.1% of everything screened.
# ASM inhibitor: human S-ASM enzyme inhibition; Potency, µM (titrated, usually from 57.5 µM), for inactives: at the highest dose activity change, negative = inhibition, usual class: inhibitors; 340,000 tested, 0.006% active; placental ASM, HMU-PC fluorogenic substrate, 60 min
#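 HMU-PC0 cleavage (9 uM final) by human placental ASM, 60 min at 37 °C following 10 min compound exposure at RT; stopped at pH 10, fluorescence Ex 386/Em 447 nm.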
# PLK1 PBD inh: inhibitors of human PLK1 polo-box domain binding; Potency, µM, inactives show max response, negative = inhibition, actives largely listed as inhibitors; AID 720504; 360,000 tested, 2.8% active; P53350; Plk1 PBD binding of FITC phosphopeptide, fluorescence polarization; note: series mostly up to about 57 µM; % is set by controls: 0 for no effect and ±100 for the full control effect; nearly all actives have a fitted effect of over 65% in size
# Target sequence (P53350 whole entry, looked up, the tested form may be a part): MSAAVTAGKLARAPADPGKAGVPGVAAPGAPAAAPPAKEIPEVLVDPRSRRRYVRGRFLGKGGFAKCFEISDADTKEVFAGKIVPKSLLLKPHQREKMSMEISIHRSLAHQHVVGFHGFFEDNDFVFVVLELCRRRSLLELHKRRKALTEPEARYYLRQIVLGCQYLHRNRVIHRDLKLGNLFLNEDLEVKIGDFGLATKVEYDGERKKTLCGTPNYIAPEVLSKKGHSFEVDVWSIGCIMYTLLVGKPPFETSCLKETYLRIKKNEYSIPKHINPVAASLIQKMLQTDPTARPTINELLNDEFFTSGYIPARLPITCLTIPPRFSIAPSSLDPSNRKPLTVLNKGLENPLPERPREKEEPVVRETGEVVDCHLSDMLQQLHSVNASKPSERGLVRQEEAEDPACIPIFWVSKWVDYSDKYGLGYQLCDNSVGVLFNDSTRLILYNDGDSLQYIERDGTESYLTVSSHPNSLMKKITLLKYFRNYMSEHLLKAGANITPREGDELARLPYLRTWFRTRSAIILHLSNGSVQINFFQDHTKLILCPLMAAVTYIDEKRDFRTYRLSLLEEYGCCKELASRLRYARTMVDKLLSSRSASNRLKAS
# VDR inh: vitamin D3 receptor (human) inhibition | VDR-SRC2-3 peptide fluorescence polarization, 2 h | Potency, µM, without a hit: max response, negative = inhibition, most hits filed as inhibitors | 400,000 tested, 0.93% active; note: % is set by controls: 0 for no effect and ±100 for the full control effect
#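 Inhibition of the VDR/SRC2-3 peptide interaction is quantified by fluorescence polarization. Compounds (23 nl, pintool) incubate with the reagents for 2 hours at ambient room temperature.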
# Pin1 inh: human Pin1 inhibition; Q13526; Pin1 FP peptide displacement, HiFluor488, 10 min; Potency, µM (titrated, usually from 115 µM), without a hit: top-dose activity, negative = inhibition, hits mostly inhibitors; 390,000 tested, 0.009% active; AID 504891; active = well fitted inhibition curve with a large enough effect in the polarisation, with a control signal flat, not every such curve was filed as active; inconclusive = small, poorly fitted or top-dose-only effect, or effect the other way, or a change in a side signal; inactive = no such curve, though single readings can be large or run the other way; the % refers to the polarisation; note: % is set by controls: 0 for no effect and ±100 for the full control effect
# TDP1 block: TDP1 (human) enzyme inhibition; AID 485290; recombinant TDP1, AlphaScreen DNA substrate cleavage; 350,000 tested, 0.28% active; Potency, µM (highest dose often 130 µM), for the others: top-dose activity change, negative = inhibition, most hits filed as inhibitors; Q9NUW8; note: % is set by controls: 0 for no effect and ±100 for the full control effect; nearly all actives have a fitted effect of over 40% in size
#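 Enzyme-compound mixtures sat 15 min at room temperature, followed by a 5 min reaction with 15 nM final substrate and 10 min with AlphaScreen beads. Recombinant human Tdp1 was used at 1 nM final.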
# Tb PFK inh: T. brucei PFK enzyme inhibition; T. brucei PFK, ADP-Glo luminescence; O15648; 330,000 tested, 0.17% active; Potency, µM (series often up to 57.5 µM), for inactives: at the highest dose activity, negative = inhibition, actives largely listed as inhibitors;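 note: 0% = uninhibited 1x PFK enzyme wells and -100% = no-enzyme wells; nearly all actives have a fitted effect of over 60% in size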
#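 Activity is normalized to no-enzyme wells (full inhibition) and 1.25 nM enzyme wells (no inhibition). Reaction: 0.5 mM F6P, 0.1 mM ATP, 45 min RT, ADP-Glo luminescence; concentration-response curves fitted and classed by quality.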
# * = called active by the depositor; i = inactive; ? = inconclusive; nt = not tested or not shown; [ ] = another dose, or the depositor's remark. Unless noted, calls come from the whole dose curve; as a rule, active = well fitted curve in the direction sought with a large enough effect; inconclusive = small, poorly fitted or top-dose-only effect, or another doubt; inactive = no such curve, though single readings can be large; an effect the other way counts as inactive or inconclusive. Potency is the fitted concentration of half-maximal effect.
SMILES,ASM inhibitor,PLK1 PBD inh,VDR inh,Pin1 inh,TDP1 block,Tb PFK inh
CCOc1cccc(/C=N/N=C/c2cccc(OCC)c2O)c1O,58%,-3%,-9%,-7%,nt,-4%
CCCCN(Cc1ccccc1)C(=O)c1oc(=O)c2ccccc2c1-c1ccc(C)cc1,nt,nt,-4%,-2%,0%,nt
Nc1nc(SCc2ccc([N+](=O)[O-])cc2)c2ncn([C@@H]3O[C@H](CO)[C@H](O)[C@H]3O)c2n1,nt,nt,nt,nt,7%,nt
Cc1ccc(NC2=C(Cl)C(=O)c3ccccc3C2=O)cc1,1%,-3%,-8%,-8%,3%,-6%
COc1ccccc1C(=O)NNC(=O)C1CC=CCC1 (stereo not drawn),7%,-9%,7%,0%,35µM*,-3%
O=C(c1ccc([N+](=O)[O-])cc1)N1CCN(C(=O)c2ccco2)CC1,5%,-9%,11%,-13%,-1%,4%
CN(C)C(=O)c1ccc(SC(=S)NCc2ccccc2)cc1,nt,2.7µM*,nt,nt,nt,nt
CCOC(=O)CCCNC(=O)N1CCc2nc(-c3ccc(OC)cc3C)c3c(c2C1)CO[C@@H](c1ccccc1)C3,nt,nt,nt,nt,4%[12.3 µM],nt
CC(C)(C)c1cc(C(=S)N2CCCC2)cc(C(C)(C)C)c1O,-4%,30µM*,?,-18%,nt,-10%
Oc1ccc(CNCc2ccc3c(c2)OCO3)c2cccnc12,nt,nt,nt,nt,nt,2%
Cc1c(P(=S)(c2ccccc2)c2ccccc2)[n+]2ccccc2n1CC(=O)c1ccccc1,nt,nt,nt,?,1%,nt
O=C(NNc1nc2c(F)cccc2s1)c1cc(=O)c2ccccc2o1,-3%,-5%,?,18%,nt,12%
COc1ccc(-n2nc3cc(C)c(N)c(Br)c3n2)cc1,44%,3.8µM*,-1%,-13%,-2%,-1%
Cc1ccc(C)c(S(=O)(=O)N(C)Cc2cccs2)c1,-1%,3%,-20%,1%,79µM*,3%
COc1cc(/C=C2\S/C(=N/S(=O)(=O)Cc3ccccc3)NC2=O)c([N+](=O)[O-])cc1OC,0%,-17%,-28%,?,-1%,-5%
Cc1cccc(-n2c(C)cc(/C=C3/C(=N)N4C(c5ccccc5)=CSC4=NC3=O)c2C)c1,12%,-1%,-3%,9%,8%,1%
N#CC(C#N)=C1C=CC=CN1/C(=C\c1ccccc1Cl)C(=O)c1ccccc1,5%,1.7µM*,?,?,11%,-23%
Cc1ccc(Cl)cc1N1CCN(C(=O)c2ccc3c(c2)N(Cc2ccc(F)cc2)CCS3)CC1,nt,nt,-3%,5%,1%,nt
O=C(CSC1=NCCS1)NCc1ccco1,1%,3µM*,20µM*,2%,9%,-5%
COc1cc2cc(Oc3ccc4ccc(=O)oc4c3)c(=O)oc2cc1O[C@@H]1O[C@H](CO)[C@@H](O)[C@H](O)[C@H]1O,27%,?,-28%,?,25µM*,-2%
COc1ccccc1C(c1nnnn1Cc1ccco1)N1CCN(c2cccc(C)c2C)CC1 (stereo not drawn),-2%,-23%,-24%,22%,1%,2%
COc1cccc(C(C)NC(=O)Cc2cccs2)c1 (stereo not drawn),0%,21µM*,?,2%,3%,0%
O=C(O)c1cc(N/N=C/c2c(O)ccc3ccccc23)ccc1Cl,11%,17µM*,?,?,nt,0%
Cc1ccc2c(c1)c(CC(NC(=O)c1ccccc1Oc1ccccc1)C(=O)O)cn2C(=O)OCc1ccccc1 (stereo not drawn),nt,nt,32µM*,nt,6%,nt
CCOc1ccc(CNC(=O)C2CCCN(S(=O)(=O)c3ccc4c(c3)CCCC(=O)N4)C2)cc1 (stereo not drawn),nt,nt,22%,23%,3%,nt
SMILES,ASM inhibitor,PLK1 PBD inh,VDR inh,Pin1 inh,TDP1 block,Tb PFK inh
Cc1ccc(N2C(=O)C3C4C=CC(CC4)C3C2=O)cc1[N+](=O)[O-] (stereo not drawn),0%,-1%,-9%,-3%,nt,?
O=C(O)c1cccc([N+](=O)[O-])c1C(=O)Nc1cccc2ccccc12,3%,-7%,-11%,-13%,nt,3%
CC(C)(CO)NCc1ccc(Br)cc1,-2%,19µM*,28µM*,-6%,5%,-4%
C=CCn1c(CNc2ccc(C)cc2)nnc1SCC(=O)N/N=C/c1ccc(O)cc1O,-2%,1%,-9%,-5%,11%,1%
C/[N+]([O-])=C\c1cccc(OCCN2CCN(c3ncc(C(F)(F)F)cc3Cl)CC2)c1,-2%,12µM*,-3%,-8%,nt,1%
CC1(C(=O)NS(=O)(=O)c2ccc3ccccc3c2)CCN1C(=O)Cc1ccc(-c2ccccc2)cc1 (stereo not drawn),nt,42µM*,nt,nt,nt,nt
CC1CC(NC(=O)Cc2ccc(Br)cc2)CC(C)(C)C1 (stereo not drawn),-1%,6µM*,?,?,-4%,-9%
O=C(CCN1C(=O)/C(=C\C=C\c2ccccc2)SC1=S)Nc1ccc(C(=O)O)cc1,-16%,24µM*,?,nt,14µM*,0%
CCC(Sc1nc2c(sc3ccccc32)c(=O)n1CCc1ccc(OC)c(OC)c1)C(=O)N(CC)CC (stereo not drawn),nt,nt,12%,2%,4%,nt
CCOC(=O)N1CCC(NC(=O)CS(=O)(=O)Cc2nc(-c3ccc(OC)cc3)oc2C)CC1,-2%,21µM*,?,-4%,4%,1%
COc1cc(/C=C2\C(=N)N3N=CSC3=NC2=O)cc(Br)c1OC(=O)c1ccco1,-8%,?,?,34%,-3%,3%
CC/C=C1/N=C2C(=O)N(C)C(=O)N=C2N(C)N1,nt,nt,-13%,-8%,4%,nt
Cc1cccc(C(=O)NC(=S)Nc2ccc(S(=O)(=O)N3CCCCC3)cc2)c1,-6%,?,-16%,2%,4%,3%
COC(=O)c1ccc(N2C(=O)CC(Sc3n[nH]c(C)n3)C2=O)cc1 (stereo not drawn),0%,3.4µM*,-5%,0%,4%,2%
Cn1c(=O)n(C)c2cc(/C=N/NC(=O)c3ccc(Cl)cc3)ccc21,-1%,30µM*,?,-7%,nt,-4%
Cn1cccc1/C=N/NC(=O)c1ccccn1,2%,24µM*,?,12%,4%,-8%
CCC(=O)Nc1ccc(Cl)c(NC(=O)c2cccc(OC)c2)c1,4%,-11%,-13%,0%,-3%,2%
CCCC(=O)N1CCN(c2nc3c(OC)ccc(Cl)c3s2)CC1,-1%,27µM*,-17%,-3%,1%,-8%
O=c1ccn(C2OC(COP(=O)(O)OC3C(CO)OC(n4ccc(=O)[nH]c4=O)C3O)C(O)C2O)c(=O)[nH]1 (stereo not drawn),nt,nt,-4%,nt,nt,nt
CCOC(=O)c1sc(=S)n(C)c1NC(=O)c1ccc(OC)cc1,3%,3.4µM*,50µM*,-3%,0%,?
